According to PubChem BioAssay (EPA / NIEHS):
Active and inactive are the calls of the source. The calls were made as follows: active = hit-call score of the fitted dose curve at least 0.9, where 1 is the maximum; inactive = score below 0.9.

Assay: CCTE_Harrill_HTTr_Viability_MCF7: CCTE's 6-hour Cell Viability Assessment for the High-Throughput Transcriptomics (HTTr) Platform, in MCF-7 cells cultured in DMEM + 10% fetal bovine serum, Harrill Lab (AID 2284010)
Description: This is a cell-based assay that evaluates cell viability using high content imaging to evaluate membrane integrity using propidium iodide dye exclusion in a 384 well format.One of seven assay components measured from the CCTE_Harrill_HTTr_Viability assay. This was part of a full screening experiment. This is a cell-based assay that evaluates cell viability in MCF-7 cells cultured in DMEM + 10% fetal bovine serum. High content imaging is used to evaluate membrane integrity using propidium iodide dye exclusion. Measurements are taken at 6 hours after chemical dosing in 384-well format.The assay component endpoint CCTE_Harrill_HTTr_Viability_MCF7 was analyzed with bidirectional fitting relation to DMSO as the negative control and baseline of activity. Using a type of viability reporter, gain-of-signal activity can be used to evaluate membrane integrity using propidium iodide dye exclusion to understand changes in cytotoxicity. To generalize the intended target to other relatable targets, this assay endpoint is annotated to cell cycle, where the subfamily is cytotoxicity.
Chemicals were tested in MCF7 cells in an eight point dilution series with a six hour exposure duration.

| SMILES | outcome |
| --- | --- |
| CCOC(=O)COc1ccc2c(c1)CC(NCC(O)c1cccc(Cl)c1)CC2 (stereo not given) | inactive |
| CC1(C)C(=O)N(Br)C(=O)N1Br | inactive |
| NC(=O)NO | inactive |
| CC(C)=CCC/C(C)=C/CO | inactive |
| CCCCCCCCCCCCCCCO | inactive |
| COc1ccc(-n2nc(C(F)F)cc2-c2ccc(S(C)=O)cc2)cc1 (stereo not given) | inactive |
| Nc1cccc(N)c1 | inactive |
| O=C1CCC(N2C(=O)c3ccccc3C2=O)C(=O)N1 (stereo not given) | inactive |
| CCOC(=O)c1ccc(C2CCC(NC[C@H](O)COc3ccc(O)c(NS(C)(=O)=O)c3)CC2)cc1 (stereo not given in full) | inactive |
| CC(C)=CCC/C(C)=C\CO | inactive |
| C=CC(=C)CCC=C(C)C | inactive |
| O=C(O)c1cc(N=Nc2ccc(S(=O)(=O)Nc3ccccn3)cc2)ccc1O | inactive |
| O=C(O)CCN(C1(C(=O)NO)CCCC1)S(=O)(=O)c1ccc(Oc2ccc(F)cc2)cc1 | inactive |
| Nc1ccc(Nc2ccccc2)cc1 | inactive |
| CCOC(=O)CC(CC(=O)OCC)(OC(C)=O)C(=O)OCC | inactive |
| COc1ccc(/C=C/S(=O)(=O)NC(=O)c2ccc(C)cc2Cl)cc1 | inactive |
| CC[C@H](C)C(=O)O[C@H]1C[C@@H](C)C=C2C=C[C@H](C)[C@H](CC[C@@H]3C[C@@H](O)CC(=O)O3)[C@H]21 | inactive |
| CCOCCO | inactive |
| O=C1CCCCCN1 | inactive |
| Cc1ccc(C)c(O)c1 | inactive |

| SMILES | outcome |
| --- | --- |
| CC(C)CCCCCCOC(=O)c1ccc(C(=O)OCCCCCCC(C)C)c(C(=O)OCCCCCCC(C)C)c1 | inactive |
| O=c1[nH]c2ccc(S(=O)CCN3CCC(Cc4ccc(F)cc4)CC3)cc2o1 (stereo not given) | inactive |
| CCCCCCCCO | inactive |
| CC(=O)OCCC(C)C | inactive |
| Cn1cnc([N+](=O)[O-])c1Sc1ncnc2nc[nH]c12 | inactive |
| O=P(OC(CCl)CCl)(OC(CCl)CCl)OC(CCl)CCl | inactive |
| C1=CCCC=CCCC=CCC1 | inactive |
| COc1ccc2sc(C(=O)Nc3nnn[nH]3)c(OC(C)C)c2c1 | inactive |
| Cc1ccc(O)cc1 | inactive |
| COc1cccc(-c2ccc(/C=C\CN3CCCCCC3)cc2Cl)c1 | inactive |
| O=C(O)CC(O)C(=O)O (stereo not given) | inactive |
| COCCOc1cc2cc(C(=O)NC3CCN(C(C)C)CC3)n(CC(=O)Nc3ccc(Cl)cn3)c2cn1 | inactive |
| CCn1nc(Cc2ccccc2)cc1C1CCN(C[C@H]2C[C@H](N(C)[C@@H](C(=O)O)C(C)C)C[C@@H]2c2cccc(F)c2)CC1 | inactive |
| CC(C)CC(C)(O)C#CC(C)(O)CC(C)C (stereo not given) | inactive |
| CC(C)=CCCC(C)=CC=O | inactive |
| O=C(O)c1cccc(N(Cc2cccnc2)c2ccc(OC(F)F)c(OC(F)F)c2)c1 | inactive |
| CC1=CC(=O)CC(C)(C)C1 | inactive |
| CC[C@H]1OC(=O)[C@H](C)[C@@H](O[C@H]2C[C@@](C)(OC)[C@@H](O)[C@H](C)O2)[C@H](C)[C@@H](O[C@@H]2O[C@H](C)C[C@H](N(C)C)[C@H]2O)[C@](C)(O)C[C@@H](C)C(=O)[C@H](C)[C@@H](O)[C@]1(C)O | inactive |
| CCN(C(=O)c1cc(C)cc(OC[C@H](C)Nc2ccncc2)c1)C(C)C | inactive |
| On1ccccc1=S | inactive |
